Records with an inconclusive call do not appear. Calls of active or inactive are those of the source. The calls were made as follows, unless noted: active = hit-call score of the fitted dose curve at least 0.9, where 1 is the maximum; inactive = score below 0.9.
Assays:
[1] = read-out: Interleukin-1 alpha (IL1a), IL1A (gene 3552); assay: BSK_BE3C_IL1a: BioMAP Diversity Plus: BE3C Assay for Interleukin-1 alpha (IL1a) Biomarker Activity (AID 2283016); conditions: primary human bronchial epithelial cells; actives raise or lower the signal
In short: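 Human primary bronchial epithelial cells, 24 h chemical exposure; IL-1a quantified by ELISA, fitted bidirectionally against DMSO. Cytotoxicity assessed in parallel by SRB total-protein staining at the time of measurement.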

[2] = read-out: Monocyte Chemoattractant Protein-1 (MCP1), CCL2 (gene 6347); assay: BSK_4H_MCP1: BioMAP Diversity Plus: 4H Assay for Monocyte Chemoattractant Protein-1 (MCP1) Biomarker Activity (AID 2283018); conditions: primary human endothelial cells (HUVEC); actives raise or lower the signal
In short: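 Human umbilical vein endothelial cells (4H system) exposed to chemicals for 24 h in 96-well format. MCP-1 measured by ELISA; bidirectional fitting against DMSO, with SRB total-protein staining in parallel cultures for cytotoxicity.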

[3] = read-out: Human Leukocyte Antigen - DR isotype (HLADR), HLA-DRA (gene 3122); assay: BSK_3C_HLADR: BioMAP Diversity Plus: 3C Assay for Human Leukocyte Antigen - DR isotype (HLADR) Biomarker Activity (AID 2283019); conditions: primary human endothelial cells (HUVEC); actives raise or lower the signal
In short: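 Endothelial cells from human umbilical vein are treated with test chemical; after 24 h, HLA-DR levels are measured by ELISA. Data are fitted in both directions using DMSO as the baseline.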

[4] = read-out: Interleukin-8 (IL8), CXCL8 (gene 3576); assay: BSK_3C_IL8: BioMAP Diversity Plus: 3C Assay for Interleukin-8 (IL8) Biomarker Activity (AID 2283020); conditions: primary human endothelial cells (HUVEC); actives raise or lower the signal
In short: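 Primary human umbilical vein endothelial cells were dosed for 24 h. IL-8 was quantified by ELISA and fitted bidirectionally against DMSO. Cytotoxicity was assessed in parallel cultures by SRB staining at 560 nm.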

[5] = read-out: Monokine induced gamma interferon (MIG), CXCL9 (gene 4283); assay: BSK_3C_MIG: BioMAP Diversity Plus: 3C Assay for Monokine induced gamma interferon (MIG) Biomarker Activity (AID 2283021); conditions: primary human endothelial cells (HUVEC); actives raise or lower the signal;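 as to AC50: MIG protein level measured by immunoassay in the treated endothelial cultures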
In short: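 HUVEC primary endothelial cultures dosed with chemical; MIG quantified by ELISA at 24 h. Data fitted bidirectionally against DMSO control, with parallel SRB total-protein staining for cytotoxicity.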

[6] = molecular target: human Vitamin D Receptor (VDR), VDR (gene 7421) (UniProt P11473); assay: ATG_VDR_TRANS: Attagene TRANS-FACTORIAL HepG2 Assay for human Vitamin D Receptor (VDR) (AID 2283022; active = hit-call score of the fitted dose curve at least 0.9, where 1 is the maximum)
human Vitamin D Receptor (VDR), VDR (gene 7421), sequence (P11473 whole entry, looked up, the tested form may be a part): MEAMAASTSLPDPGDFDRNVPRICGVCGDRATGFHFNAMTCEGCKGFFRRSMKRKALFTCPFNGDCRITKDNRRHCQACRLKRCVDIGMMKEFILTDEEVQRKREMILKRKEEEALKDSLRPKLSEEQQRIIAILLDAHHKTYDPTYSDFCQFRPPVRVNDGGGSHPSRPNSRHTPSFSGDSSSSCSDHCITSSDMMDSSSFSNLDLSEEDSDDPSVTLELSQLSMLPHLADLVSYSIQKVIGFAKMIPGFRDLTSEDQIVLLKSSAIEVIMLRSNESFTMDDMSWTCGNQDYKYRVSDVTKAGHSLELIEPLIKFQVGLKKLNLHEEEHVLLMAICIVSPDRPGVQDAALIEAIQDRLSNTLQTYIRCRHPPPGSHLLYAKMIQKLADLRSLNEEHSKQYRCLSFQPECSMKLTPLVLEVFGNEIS
In short: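 Fluorescence of labelled reporter cDNA fragments, resolved by capillary electrophoresis, gives mRNA induction after 24 h treatment of HepG2 cells carrying transfected Gal4-fusion reporter units. Activity is fitted in the positive direction with DMSO as baseline.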

[7] = BSK_3C_SRB: Viability Assessment in the BioMAP Diversity Plus: 3C Assay (AID 2283023); conditions: primary human endothelial cells (HUVEC);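 also: cells read 24 h after compound dosing; fitted both ways against DMSO so a hit may be signal rise or drop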
In short: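 Cells were dosed with chemical, cultured 24 h, fixed with 10% TCA, stained with 0.1% SRB and read at 560 nm. Human umbilical vein endothelium was used; DMSO served as negative control and baseline.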

[8] = read-out: Matrix Metallopeptidase 1 (MMP1), MMP1 (gene 4312); assay: BSK_BE3C_MMP1: BioMAP Diversity Plus: BE3C Assay for Matrix Metallopeptidase 1 (MMP1) Biomarker Activity (AID 2283024); conditions: primary human bronchial epithelial cells; actives raise or lower the signal
In short: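 Human primary bronchial epithelial cells (BE3C system) dosed for 24 h; MMP-1 quantified by ELISA. Bidirectional fit against DMSO; cytotoxicity tracked in parallel cultures by SRB total-protein staining.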

[9] = BSK_3C_Vis: BioMAP Diversity Plus: 3C Assay for Morphology Visualization (AID 2283025); conditions: primary human endothelial cells (HUVEC);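 also: fitted both ways so gain or loss versus DMSO counts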;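 as to AC50: light microscopy image of cell morphology used as background control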
In short: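 Human umbilical vein endothelial cell morphology was inspected by light microscopy 24 h after chemical dosing; scored bidirectionally relative to DMSO.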

[10] = read-out: Pselectin, SELP (gene 6403); assay: BSK_4H_Pselectin: BioMAP Diversity Plus: 4H Assay for Pselectin Biomarker Activity (AID 2283026); conditions: primary human endothelial cells (HUVEC); actives raise or lower the signal
In short: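 Primary human umbilical vein endothelial cells were treated 24 h, and cell-surface P-selectin was then quantified by ELISA. Bidirectional fit versus DMSO; cytotoxicity checked in parallel cultures by SRB total-protein staining.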

[11] = BSK_4H_SRB: Viability Assessment in the BioMAP Diversity Plus: 4H Assay (AID 2283027); conditions: primary human endothelial cells (HUVEC);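 also: cells exposed to compound for 24 h before staining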;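 as to AC50: curves fitted both ways versus DMSO so AC50 may be loss or gain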
In short: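 Human umbilical vein endothelial cells were dosed with chemical and, after 24 h, fixed with 10% TCA, stained with 0.1% sulforhodamine B, and read at 560 nm to give total protein as a cytotoxicity measure. Bidirectional fitting relative to DMSO control.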

[12] = BSK_BE3C_SRB: Viability Assessment in the BioMAP Diversity Plus: BE3C Assay (AID 2283028); conditions: primary human bronchial epithelial cells;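 as to AC50: fitted both ways so AC50 may mark signal gain or loss versus DMSO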
In short: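 Overt cytotoxicity was assessed as total protein in confluent human primary bronchial epithelial cultures 24 h after chemical addition, using 0.1% sulforhodamine B staining read at 560 nm.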

[13] = read-out: Thrombomodulin, THBD (gene 7056); assay: BSK_3C_Thrombomodulin: BioMAP Diversity Plus: 3C Assay for Thrombomodulin Biomarker Activity (AID 2283029); conditions: primary human endothelial cells (HUVEC); actives raise or lower the signal
In short: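 Human umbilical vein endothelial cells were exposed to chemicals for 24 h; cell-surface thrombomodulin quantified by ELISA, with bidirectional fitting against DMSO baseline.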

[14] = read-out: Urokinase-type plasminogen activator receptor (uPAR), PLAUR (gene 5329); assay: BSK_4H_uPAR: BioMAP Diversity Plus: 4H Assay for Urokinase-type plasminogen activator receptor (uPAR) Biomarker Activity (AID 2283030); conditions: primary human endothelial cells (HUVEC); actives raise or lower the signal
In short: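 Chemicals are dosed onto human vascular endothelial primary cells (umbilical vein). After 24 h, uPAR is read by ELISA. Gain or loss of signal is fitted relative to DMSO.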

[15] = read-out: Vascular endothelial growth factor receptor 2 (Homo sapiens) (UniProt P35968); assay: BSK_4H_VEGFRII: BioMAP Diversity Plus: 4H Assay for Vascular endothelial growth factor receptor 2 (VEGFR2) Biomarker Activity (AID 2283031); conditions: primary human endothelial cells (HUVEC); actives raise or lower the signal;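 as to AC50: cell-surface VEGFR2 protein level quantified by ELISA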
In short: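 VEGFRII levels on human vascular endothelial primary cells were determined by ELISA at 24 hours post-dosing, with gain- or loss-of-signal fitted against DMSO controls.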

[16] = read-out: Human Leukocyte Antigen - DR isotype (HLADR), HLA-DRA (gene 3122); assay: BSK_BE3C_HLADR: BioMAP Diversity Plus: BE3C Assay for Human Leukocyte Antigen - DR isotype (HLADR) Biomarker Activity (AID 2283032); conditions: primary human bronchial epithelial cells; actives raise or lower the signal
In short: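 Human primary bronchial epithelial cells (BE3C system) exposed to compound for 24 hours; cell-surface HLA-DR measured by ELISA, fitted bidirectionally relative to DMSO. Total protein by SRB in parallel cultures tracked cytotoxicity.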

[17] = read-out: Vascular cell adhesion molecule 1 (VCAM1), VCAM1 (gene 7412); assay: BSK_4H_VCAM1: BioMAP Diversity Plus: 4H Assay for Vascular cell adhesion molecule 1 (VCAM1) Biomarker Activity (AID 2283033); conditions: primary human endothelial cells (HUVEC); actives raise or lower the signal
In short: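 Primary human umbilical vein endothelial cells, 4H stimulation system, treated for 24 h; cell-surface VCAM-1 quantified by ELISA. Bidirectional fitting against DMSO; cytotoxicity tracked by SRB total-protein staining in parallel cultures.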

[18] = read-out: Interferon-gamma inducible Protein 10 (IP10), CXCL10 (gene 3627); assay: BSK_BE3C_IP10: BioMAP Diversity Plus: BE3C Assay for Interferon-gamma inducible Protein 10 (IP10) Biomarker Activity (AID 2283034); conditions: primary human bronchial epithelial cells; actives raise or lower the signal
In short: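 Primary human bronchial epithelial cells, with IP-10 measured by ELISA 24 hours after chemical dosing. Bidirectional fit against DMSO; cytotoxicity checked by SRB total protein staining in parallel cultures.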

[19] = read-out: Monocyte Chemoattractant Protein-1 (MCP1), CCL2 (gene 6347); assay: BSK_3C_MCP1: BioMAP Diversity Plus: 3C Assay for Monocyte Chemoattractant Protein-1 (MCP1) Biomarker Activity (AID 2283017); conditions: primary human endothelial cells (HUVEC); actives raise or lower the signal
In short: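 Endothelial cells from human umbilical vein are dosed with chemical, cultured 24 h, then assayed for MCP-1 by ELISA; both increases and decreases are modelled against DMSO controls.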

Measured: AC50

CCNc1ccccc1
inactive: [1] | [2] | [3] | [4] | [5] | [6] | [7] | [8] | [9] | [10] | [11] | [12] | [13] | [14] | [15] | [16] | [17] | [18]

O=C(O)c1cc(N=Nc2ccc(S(=O)(=O)Nc3ccccn3)cc2)ccc1O
inactive: [1] | [2] | [3] | [4] | [5] | [7] | [8] | [9] | [10] | [11] | [12] | [13] | [14] | [15] | [16] | [17] | [18]

COCCOCCOCCOC
inactive: [1] | [2] | [3] | [4] | [5] | [7] | [8] | [9] | [10] | [11] | [12] | [13] | [14] | [15] | [16] | [17]

Cn1c(=O)c2c(ncn2C)n(C)c1=O
inactive: [1] | [2] | [3] | [4] | [5] | [7] | [8] | [9] | [10] | [11] | [12] | [13] | [14] | [15] | [16] | [17] | [18]

CC(C)=CCC/C(C)=C/CO
inactive: [1] | [2] | [3] | [4] | [5] | [6] | [7] | [8] | [9] | [10] | [11] | [12] | [13] | [14] | [15] | [16] | [17]

CCCN(C1CCN(C(=O)C2CCNCC2)CC1)[C@@H]1CCc2ccc(OC)cc2C1
inactive: [1] | [2] | [3] | [4] | [5] | [6] | [7] | [8] | [9] | [10] | [11] | [12] | [13] | [14] | [15] | [16] | [17] | [18]

On1ccccc1=S
inactive: [4] | [6]
active: [1] 4.99 µM | [19] 28.8 µM | [2] 30.8 µM | [3] 12.9 µM | [5] 32 µM | [7] 29.7 µM | [8] 10.9 µM | [9] 38.4 µM | [10] 11.8 µM | [11] 14.8 µM | [12] 9.28 µM | [13] 5.96 µM | [14] 19.8 µM | [16] 3.31 µM | [17] 14.8 µM | [18] 3.8 µM

Nc1cccc(N)c1
inactive: [1] | [2] | [3] | [4] | [5] | [6] | [7] | [8] | [9] | [10] | [11] | [12] | [13] | [14] | [15] | [16] | [17]

CC(C)c1cccc(C(C)C)c1N1C(=O)c2ccc(O)cc2C1=O
active: [1] 20 µM | [2] 4.76 µM | [3] 8.36 µM | [4] 4.86 µM | [7] 17.3 µM | [9] 5.57 µM | [10] 8.54 µM | [11] 12.8 µM | [14] 14.6 µM | [15] 20 µM | [16] 14 µM | [17] 29.4 µM | [18] 19.5 µM
inactive: [5] | [6] | [8] | [12] | [13]

From PubChem BioAssay (EPA / NIEHS)
